# PubChem BioAssay (NCI)
# Compounds without any hit were thinned out: in the full panel of roughly 79,000, 15% have a hit. Unmarked numbers belong to inactive results. Calls of active or inactive are those of the source. Rule as the data show it: active = growth inhibition above about 70%; inactive = the rest.
# Columns and labels:
# [1] = NCI Yeast Anticancer Drug Screen. Data for the rad52 strain (AID 147);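 also: 0% = growth of vehicle-treated control cultures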; settings: S. cerevisiae rad52 mutant growth inhibition, hits give high values
# Summary of the method: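 DNA repair-defective yeast; compound exposure; growth scored against vehicle controls.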
# [2] = NCI Yeast Anticancer Drug Screen. Data for the wt1 strain (AID 149);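 also: 0% = growth of vehicle-treated wt1 cultures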; settings: S. cerevisiae wt1 strain (SPY 50644) growth inhibition, hits give high values
# Summary of the method: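 Using yeast strain wt1, compound-induced growth inhibition was determined against vehicle-treated cultures.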
# [3] = NCI Yeast Anticancer Drug Screen. Data for the rad50EPP+ strain (AID 151);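 also: 0% = growth of vehicle-treated control cultures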; settings: S. cerevisiae rad50 mutant strain, hits give high values
# Summary of the method: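 rad50EPP+ yeast treated with test compounds. Readout: growth vs vehicle control.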
# [4] = NCI Yeast Anticancer Drug Screen. Data for the mgt1 strain (AID 153); settings: S. cerevisiae mgt1 mutant growth inhibition, hits give high values
# Summary of the method: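 Growth inhibition relative to vehicle controls was scored for the mgt1 yeast strain after compound exposure.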
# [5] = NCI Yeast Anticancer Drug Screen. Data for the rad50 strain (AID 155);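 also: 0% = growth of vehicle-only cultures of the same strain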; settings: S. cerevisiae rad50 strain growth inhibition, hits give high values
# Summary of the method: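 Relative growth inhibition (compound vs vehicle) was measured in yeast with a defined repair-gene alteration.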
# [6] = NCI Yeast Anticancer Drug Screen. Data for the mec2-1 strain (AID 157); settings: S. cerevisiae mec2-1 strain, hits give high values
# Summary of the method: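 Growth inhibition is read against vehicle-treated controls after compound exposure of the mec2-1 yeast strain, which is defective in DNA damage repair or cell cycle control.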
# [7] = NCI Yeast Anticancer Drug Screen. Data for the rad14 strain (AID 159);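 also: 0% = growth of vehicle-treated control cultures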; settings: S. cerevisiae rad14 strain growth inhibition, hits give high values
# Summary of the method: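 Screen for anticancer potential: a yeast strain altered in DNA damage repair is grown with compound, and reduced growth is quantified against vehicle controls.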
# [8] = NCI Yeast Anticancer Drug Screen. Data for the sgs1 mgt1 strain (AID 161);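 also: 0% = growth of cultures given vehicle only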; settings: S. cerevisiae sgs1 mgt1 strain, hits give high values
# Summary of the method: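 Compounds are added to genetically altered yeast, and growth is compared with cultures given vehicle alone to give percent inhibition.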
# [9] = NCI Yeast Anticancer Drug Screen. Data for the CLN2oe strain (AID 163);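 also: 0% = growth of vehicle-only control cultures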; settings: S. cerevisiae CLN2oe strain, hits give high values
# Summary of the method: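 Compound-treated yeast; growth vs vehicle ctrl = % inhibition. Genetically altered strain (cell-cycle control).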
# [10] = NCI Yeast Anticancer Drug Screen. Data for the cln2 rad14 strain (AID 165);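 also: 0% = growth equal to vehicle treated cultures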; settings: S. cerevisiae cln2 rad14 strain, hits give high values
# Summary of the method: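 Growth inhibition, relative to vehicle-treated controls, is the read-out. The test organism is a yeast strain with defined genetic alterations, cln2 rad14.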
# [11] = NCI Yeast Anticancer Drug Screen. Data for the bub3 strain (AID 167); settings: S. cerevisiae bub3 mutant strain, hits give high values
# Summary of the method: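 Screening used yeast with an engineered genetic alteration affecting cell cycle control. Compound-exposed cultures were compared with vehicle cultures, and reduced growth was taken as inhibition.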
# [12] = NCI Yeast Anticancer Drug Screen. Data for the wt2 strain (AID 169);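 also: 0% = growth of vehicle-treated yeast cultures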; settings: S. cerevisiae wt2 strain growth inhibition, hits give high values
# Summary of the method: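 Compound exposure of yeast; growth compared with vehicle controls; inhibition reported.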
# [13] = NCI Yeast Anticancer Drug Screen. Data for the mlh1 strain (AID 171);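 also: 0% = growth of vehicle-treated control cultures of the same strain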; settings: S. cerevisiae mlh1 strain growth inhibition, hits give high values
# Summary of the method: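 Compounds are applied to a genetically altered yeast strain, and its growth is compared with that of vehicle-treated cultures to give percent inhibition.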
# [14] = NCI Yeast Anticancer Drug Screen. Data for the sgs1 strain (AID 173);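 also: 0% = growth of vehicle-only control cultures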; settings: S. cerevisiae sgs1 mutant, hits give high values
# Summary of the method: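 Compounds applied to genetically altered yeast; growth compared with vehicle-treated cultures to give % inhibition.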
# [15] = NCI Yeast Anticancer Drug Screen. Data for the mlh1 rad18 strain (AID 175); settings: S. cerevisiae mlh1 rad18 strain growth inhibition, hits give high values
# Summary of the method: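 Cells of a genetically altered yeast strain, deficient in DNA damage repair, were treated with compound. Their growth was then compared with that of vehicle-treated cultures to give inhibition.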
# [16] = NCI Yeast Anticancer Drug Screen. Data for the rad18 strain (AID 177); settings: S. cerevisiae rad18 mutant growth inhibition, hits give high values
# Summary of the method: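 Compounds are applied to a repair-deficient yeast strain, and growth is compared with that of vehicle-treated cultures to give percent inhibition.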
# [17] = at 5.0 µM (retest, dose inferred, filed as 0.5)
# [18] = at 50.0 µM (retest, dose inferred, filed as 5.0)
structure (smiles),measurement,setting,value
OCc1ccccc1Cc1ccccc1,growth inhibition,[1]; at 1.2 µM,-4%
same,growth inhibition,[1]; at 3.7 µM,0%
same,growth inhibition,[1]; at 11.0 µM,-2%
same,growth inhibition,[1]; at 33.0 µM,-3%
same,growth inhibition,[1]; at 100.0 µM,-3%
same,growth inhibition,[2]; at 1.2 µM,0%
same,growth inhibition,[2]; at 3.7 µM,-1%
same,growth inhibition,[2]; at 11.0 µM,0%
same,growth inhibition,[2]; at 33.0 µM,-2%
same,growth inhibition,[2]; at 100.0 µM,-7%
same,growth inhibition,[3]; at 1.2 µM,2%
same,growth inhibition,[3]; at 3.7 µM,2%
same,growth inhibition,[3]; at 11.0 µM,8%
same,growth inhibition,[3]; at 33.0 µM,12%
same,growth inhibition,[3]; at 100.0 µM,30%
same,growth inhibition,[4]; at 1.2 µM,-3%
same,growth inhibition,[4]; at 3.7 µM,-5%
same,growth inhibition,[4]; at 11.0 µM,-2%
same,growth inhibition,[4]; at 33.0 µM,12%
same,growth inhibition,[4]; at 100.0 µM,-10%
same,growth inhibition,[5]; at 1.2 µM,-1%
same,growth inhibition,[5]; at 3.7 µM,0%
same,growth inhibition,[5]; [17],7%
same,growth inhibition,[5]; at 11.0 µM,-1%
same,growth inhibition,[5]; at 33.0 µM,-3%
same,growth inhibition,[5]; [18],21%
same,growth inhibition,[5]; at 50.0 µM,87.9% (active)
same,growth inhibition,[5]; at 100.0 µM,-6%
same,growth inhibition,[6]; at 1.2 µM,-1%
same,growth inhibition,[6]; at 3.7 µM,2%
same,growth inhibition,[6]; [17],-2%
same,growth inhibition,[6]; at 11.0 µM,-4%
same,growth inhibition,[6]; at 33.0 µM,-6%
same,growth inhibition,[6]; [18],-17%
same,growth inhibition,[6]; at 50.0 µM,53.4%
same,growth inhibition,[6]; at 100.0 µM,-6%
same,growth inhibition,[7]; at 1.2 µM,-1%
same,growth inhibition,[7]; at 3.7 µM,-1%
same,growth inhibition,[7]; at 11.0 µM,0%
same,growth inhibition,[7]; at 33.0 µM,-2%
same,growth inhibition,[7]; at 100.0 µM,-3%
same,growth inhibition,[8]; [17],0%
same,growth inhibition,[8]; [18],50%
same,growth inhibition,[8]; at 50.0 µM,60.5%
same,growth inhibition,[9]; at 1.2 µM,-7%
same,growth inhibition,[9]; at 3.7 µM,0%
same,growth inhibition,[9]; at 11.0 µM,-2%
same,growth inhibition,[9]; at 33.0 µM,-5%
same,growth inhibition,[9]; at 100.0 µM,-7%
same,growth inhibition,[10]; [17],5%
same,growth inhibition,[10]; [18],-2%
same,growth inhibition,[10]; at 50.0 µM,32.9%
same,growth inhibition,[11]; at 1.2 µM,2%
same,growth inhibition,[11]; at 3.7 µM,-1%
same,growth inhibition,[11]; [17],12%
same,growth inhibition,[11]; at 11.0 µM,5%
same,growth inhibition,[11]; at 33.0 µM,1%
same,growth inhibition,[11]; [18],40%
same,growth inhibition,[11]; at 50.0 µM,65.8%
same,growth inhibition,[11]; at 100.0 µM,-9%
same,growth inhibition,[12]; at 1.2 µM,0%
same,growth inhibition,[12]; at 3.7 µM,0%
same,growth inhibition,[12]; at 11.0 µM,0%
same,growth inhibition,[12]; at 33.0 µM,-2%
same,growth inhibition,[12]; at 100.0 µM,-7%
same,growth inhibition,[13]; at 1.2 µM,-1%
same,growth inhibition,[13]; at 3.7 µM,-1%
same,growth inhibition,[13]; at 11.0 µM,0%
same,growth inhibition,[13]; at 33.0 µM,-2%
same,growth inhibition,[13]; at 100.0 µM,-3%
same,growth inhibition,[14]; at 1.2 µM,0%
same,growth inhibition,[14]; at 3.7 µM,2%
same,growth inhibition,[14]; at 11.0 µM,2%
same,growth inhibition,[14]; at 33.0 µM,1%
same,growth inhibition,[14]; at 100.0 µM,-1%
same,growth inhibition,[15]; [17],3%
same,growth inhibition,[15]; [18],63%
same,growth inhibition,[15]; at 50.0 µM,79.6% (active)
same,growth inhibition,[16]; at 1.2 µM,-1%
same,growth inhibition,[16]; at 3.7 µM,0%
same,growth inhibition,[16]; at 11.0 µM,-16%
same,growth inhibition,[16]; at 33.0 µM,-2%
same,growth inhibition,[16]; at 100.0 µM,-6%
